Hit rate of the full screen: of about 63,000 compounds, about 1,100 (1.7%) were called active. Rule as the data show it: active = cytotoxicity above about 50%; inactive = the rest. The sample as a whole holds a higher share of actives than the screen did. Entries with a potency or affinity are not part of this list.
Test: HPDE-C7 pancreatic duct cell viability loss – fluorescence, HTS (AID 430);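 also: cells exposed to compound for 48 hours before viability readout; 0% = vehicle and 100% = reference cytotoxic drug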
Settings: HPDE-C7 pancreatic duct cells viability, at 10 µM, stronger effect = higher value

| Structure (SMILES) | cytotoxicity |
| --- | --- |
| Cc1ccc(SCc2cn3c(C)csc3n2)cc1 | -10.2% (inactive) |
| Cc1cc(NC(=O)c2c(-c3ccccc3Cl)noc2C)no1 | -12.4% (inactive) |
| Cc1c(C(=O)NCCC2=CCCCC2)oc2ccc(S(=O)(=O)N3CCOCC3)cc12 | 52.5% (active) |
| CCOC(=O)C1CCN(C(=O)c2sc3nc(-c4ccccc4)cn3c2C)CC1 | -0.3% (inactive) |
| CCOC(=O)c1sc(NC(=O)CSc2nc3c(cc2C#N)CCC3)c(C#N)c1C | 4.5% (inactive) |
| CCn1c(N2CCC(Cc3ccccc3)CC2)nc2c1c(=O)[nH]c(=O)n2C | -25.9% (inactive) |
| Cc1ccc(OCCSc2nnc(NC(=O)c3ccco3)s2)cc1 | 4.3% (inactive) |
| CCOc1cc(NC(=O)c2ccco2)c(OCC)cc1NC(=O)c1cc(OC)c(OC)c(OC)c1 | 14.4% (inactive) |
| Cn1c(NCC(O)c2ccccc2)nc2c1c(=O)n(Cc1ccc(Cl)cc1)c(=O)n2C (stereo not given) | 53.2% (active) |
| Cc1cc2cc(CN(C(=O)C3CC3)C3CCCC3)c3nnnn3c2cc1C | -22.1% (inactive) |
| COc1ccccc1CC(=O)N1CCN(c2cccc(C(F)(F)F)c2)CC1 | -10.2% (inactive) |
| CCn1cc(C(=O)NCCCN(C)c2ccccc2)c(=O)c2cc(S(=O)(=O)N(C)C)ccc21 | 10.5% (inactive) |
| CC(=O)C(C(C)=O)c1c(Cl)c(O)c(O)c2c(C(=O)c3ccccc3)coc12 | 82.2% (active) |
| CCOc1ccc(-c2noc(=O)[nH]2)cc1 | 0.9% (inactive) |
| CCNC(=O)c1cc2c(=O)n3cccc(C)c3nc2n1C | -0.7% (inactive) |
| O=C(CCSc1ccccc1)N1CCOCC1 | 2.9% (inactive) |
| COC(=O)c1ccc(C)c(NS(=O)(=O)c2ccc(OC)cc2)c1 | 68% (active) |
| COc1ccccc1C(=O)Nc1nc2ccc(S(C)(=O)=O)cc2s1 | 2.7% (inactive) |
| CC(C)C[C@H](NC(=O)OC(C)(C)C)c1nnc(SCc2cccc(F)c2)o1 | -12% (inactive) |
| CCC(=O)Nc1ccc2c(c1)ncn2-c1ccccc1OC | -35.6% (inactive) |
| CC(=O)Nc1cccc(-c2nc3ccc(NC(C)=O)cc3[nH]2)c1 | 9.5% (inactive) |
| CC(C)C(c1nnnn1Cc1ccc2c(c1)OCO2)N1CCN(c2ccccc2)CC1 (stereo not given) | -9.2% (inactive) |
| Cc1ccc(OCC(=O)N2CCN(C(=O)Cc3ccccc3)CC2)cc1 | -0.3% (inactive) |
| CCc1cc2c(N3CCN(c4ccccc4)CC3)ncnc2s1 | 75.1% (active) |
| Cn1c(Cc2ccccc2)nnc1SCC(=O)Nc1ccccc1N1CCOCC1 | 2.9% (inactive) |

| Structure (SMILES) | cytotoxicity |
| --- | --- |
| CC1(C)Cc2c(C#N)c(SCc3ccccc3)nc(N3CCOCC3)c2CO1 | 18.9% (inactive) |
| Cc1nnc(C)n1/N=C/c1cc(Br)cc(Br)c1O | 79.9% (active) |
| O=C(NCc1ccccn1)c1ccc(COc2ccc(Cl)cc2)o1 | 4.2% (inactive) |
| CCN(CC(=O)Nc1ccccc1C(=O)OC)S(=O)(=O)c1ccc(OC)cc1 | 1.1% (inactive) |
| O=S(=O)(c1ccccc1)N1CCN(C2CCN(Cc3ccccc3)CC2)CC1 | 22.9% (inactive) |
| OC1CCCN(Cc2cccc3ccccc23)C1 (stereo not given) | 4.1% (inactive) |
| Cc1ccc(NC(=O)CSc2nnc(Cn3c(=O)sc4ccccc43)n2C)cc1Cl | -0.9% (inactive) |
| CCSc1nnc(NC(=O)NC(CC)(C(F)(F)F)C(F)(F)F)s1 | 14.7% (inactive) |
| O=C(c1ccccc1)c1ccc(OCC(O)CN2CCOCC2)cc1 (stereo not given) | 6.6% (inactive) |
| CCN1CCN(c2nc3ccccc3nc2C(C#N)C(=O)OCc2ccccc2)CC1 (stereo not given) | 58% (active) |
| COc1ccccc1CC(NC(C)=O)C(=O)NC1CCN(c2nnnn2-c2ccccc2)CC1 (stereo not given) | -2.9% (inactive) |
| CCOc1c(OC)cccc1C1CC(=O)Nc2cc3c(cc21)OCCO3 (stereo not given) | 13.7% (inactive) |
| COCCn1c(N)c(C(=O)NCC2CCCO2)c2nc3ccccc3nc21 (stereo not given) | 11.4% (inactive) |
| Brc1ccc2[nH]ncc2c1 | -5.6% (inactive) |
| Cc1cc(NC(c2cccnc2)c2c(C)[nH]c3ccccc23)no1 (stereo not given) | 5.2% (inactive) |
| CCCCNC(=O)c1ccccc1C(=O)NCCCC | -5.7% (inactive) |
| CCNC(=O)C1CC(=O)N(c2ccc(Br)cc2)C1 (stereo not given) | -12.4% (inactive) |
| CCCSC1=C(C#N)C(c2ccccc2C)CC(=O)N1 (stereo not given) | 10.1% (inactive) |
| CC1=C(C)C(=O)NC(Nc2nc(C)c3cc(C)cc(C)c3n2)N1 (stereo not given) | 86.5% (active) |
| COc1ccc(C(O)P(=O)(O)CCc2ccccc2)cc1 (stereo not given) | -28.1% (inactive) |
| Cc1ccc(C)c(S(=O)(=O)C(C#N)c2nc3ccccc3nc2N2CC(C)OC(C)C2)c1 (stereo not given) | 48.7% (inactive) |
| Cc1cc(NCCOCCO)n2ncc(-c3ccc(Cl)cc3)c2n1 | 65.6% (active) |
| Cc1cc(S(=O)(=O)N(Cc2ccc3c(c2)OCO3)CC2CCCO2)ccc1-n1cnnn1 (stereo not given) | -7.2% (inactive) |
| Cn1c(CNc2ccccc2)nc2ccccc21 | -11.4% (inactive) |
| O=S(=O)(c1ccc2c(c1)nc1n2CCC1)N1CCOCC1 | 30.9% (inactive) |

| Structure (SMILES) | cytotoxicity |
| --- | --- |
| COc1ccc(C(c2sc3nc(C)nn3c2O)N2CCC(O)CC2)cc1OC (stereo not given) | -15.1% (inactive) |
| CCCSc1nc2c(cnn2-c2ccc(F)cc2)c(=O)[nH]1 | -9.3% (inactive) |
| O=C(Nc1ccc(N2CCN(C(=O)c3ccccc3)CC2)c(Cl)c1)c1ccco1 | -7.6% (inactive) |
| Cc1n[nH]c(=O)nc1NCc1ccccc1 | -20.4% (inactive) |
| CCNc1ccc(C(=O)OCC)cc1NC(=O)c1cccc(S(=O)(=O)N2CCOCC2)c1 | 1.8% (inactive) |
| COc1ccc(CCN2C(=O)c3[nH]nc(-c4ccccc4O)c3C2c2cccc(O)c2)cc1OC (stereo not given) | 66% (active) |
| Cc1oc(C)c2c(=O)ccc3c(c12)OC(N)=C(C#N)C3c1ccccc1 (stereo not given) | -51.8% (inactive) |
| COc1ccc(N2C(=O)CSC23C(=O)Nc2ccccc23)cc1OC (stereo not given) | -18.4% (inactive) |
| O=C(Nc1ccc(Oc2ccc(NC(=O)c3ccco3)c(NC(=O)c3ccco3)c2)cc1)c1ccco1 | 25% (inactive) |
| CC(=O)N1CCc2cc(S(=O)(=O)CCC(=O)N3CCN(C(=O)c4ccco4)CC3)ccc21 | 1.6% (inactive) |
| O=C(C1CCC(Cn2c(=S)[nH]c3ccccc3c2=O)CC1)N1CCOCC1 (stereo not given) | -5.9% (inactive) |
| O=C1CC(c2ccncc2)c2cc3c(cc2N1)OCCO3 (stereo not given) | -10.2% (inactive) |
| Cn1c(NCC2CCCO2)nc2c1c(=O)n(Cc1ccccc1)c(=O)n2C (stereo not given) | 4.9% (inactive) |
| CCOC(=O)N1CCN(c2c(-c3ccc(C(C)C)cc3)c(=O)c2=O)CC1 | 1.3% (inactive) |
| N#Cc1cn(Cc2cccc(Cl)c2)c2ccccc12 | 56.1% (active) |
| O=C(Nc1cc(C(=O)N2CCOCC2)cc(C(=O)N2CCOCC2)c1)c1cc(F)c(F)cc1Cl | -14.6% (inactive) |
| Cc1cc(NC(=O)COc2cccc3cccnc23)no1 | 7.3% (inactive) |
| COCCn1c(SCC(=O)N2CCCc3ccccc32)nnc1-c1ccco1 | -4.5% (inactive) |
| CCOC(=O)c1cc(NC(=O)Nc2ccc(OC)c(OC)c2)c(C)nc1C | 5.7% (inactive) |
| CCN1CCN(C(=O)C2CCN(Cc3nc(-c4cccc(Cl)c4)oc3C)CC2)CC1 | 9.2% (inactive) |
| FC(F)(F)c1cc(-c2ccco2)nc(-n2cnc3ccccc32)n1 | 0% (inactive) |
| CCCOC(=O)CSC1=C(C#N)C(c2ccc3c(c2)OCO3)CC(=O)N1 (stereo not given) | 65.3% (active) |
| CCc1c(O)nc(SCC(=O)Nc2ccc(C)cc2)n(C2CCCCC2)c1=O | 51.2% (active) |
| CCOc1ccc(-c2nnc3n2N=C(c2ccc(OC)cc2)CS3)cc1 | 0.1% (inactive) |
| COc1ccc(OC)c(Nc2nc(-c3sc(C)nc3C)cs2)c1 | 7.9% (inactive) |

| Structure (SMILES) | cytotoxicity |
| --- | --- |
| Cc1cccc(C(=O)OCc2cc3ccccc3[nH]c2=O)c1 | 8.5% (inactive) |
| O=C(CSc1nc2ccccc2c(=O)n1CCC(=O)N1CCCCC1)NCc1ccccc1 | -24.2% (inactive) |
| CNS(=O)(=O)c1ccc(Oc2ccc(S(=O)(=O)NC)cc2)cc1 | 5% (inactive) |
| COc1cccc(-c2nnc(NC(=O)c3ccc(S(=O)(=O)N(CC(C)C)CC(C)C)cc3)o2)c1 | 51.2% (active) |
| N#CC1=C2SCN(c3ccccc3)CN2C(=O)CC1c1cccs1 (stereo not given) | -3.1% (inactive) |
| CC1(C)CC(=O)C(C=Nc2ccccc2)=C(O)C1 | 2% (inactive) |
| C1CCC(c2nn3c(-c4n[nH]c5c4CCC5)nnc3s2)CC1 | 2.9% (inactive) |
| CCOC(=O)N1CCN(C(=O)c2ccc3c(c2)sc2nc(-c4ccc(OC)cc4)cn23)CC1 | 12.1% (inactive) |
| CC(=O)C1=C(C)NC(SCC(=O)c2ccccc2)=C(C#N)C1CC(C)C (stereo not given) | 8.5% (inactive) |
| O=C(Nc1ccc(N2CCOCC2)cc1)c1ccc2nc(-c3ccco3)c(-c3ccco3)nc2c1 | -9.4% (inactive) |
| COc1cccc(C(=O)Nc2nnc(-c3ccc(F)cc3)o2)c1 | 31% (inactive) |
| N=c1c2c(n(Cc3ccc(Cl)c(Cl)c3)c3c1CCC3)CCCC2 | 63.8% (active) |
| Cc1ccc(S(=O)(=O)N2CCN(C(=O)C3CCCCC3)CC2)cc1 | 7.7% (inactive) |
| COc1ccc(CCC(C(O)C(F)(F)F)S(=O)c2ccccc2)cc1 (stereo not given) | -3.4% (inactive) |
| O=C(c1ccc(COc2ccccc2Cl)o1)N1CCN(Cc2ccc3c(c2)OCO3)CC1 | 87.5% (active) |
| CCN1CCN(C(=O)c2nn(-c3ccc(OC)cc3)c(=O)c3c2c2ccccc2n3C)CC1 | -10.7% (inactive) |
| CCC(C)(C)n1nnnc1C(C(C)C)N1CCC(C(N)=O)CC1 (stereo not given) | 5.6% (inactive) |
| CCn1c(=O)c(C(=O)Nn2c(C)nc3ccccc3c2=O)c(O)c2ccccc21 | 21.7% (inactive) |
| COCCNC(=O)CN(CC1CCCO1)C(=O)CCC(=O)Nc1ccccn1 (stereo not given) | -5.6% (inactive) |
| COC(=O)Cn1c2ccc(F)cc2c2nc(C)sc21 | -12.3% (inactive) |
| Cc1ccccc1CN1C(=O)C2(OCCCO2)c2ccccc21 | -4% (inactive) |
| CCOc1ccccc1C1CC(=O)NC2=C1C(=O)CCC2 (stereo not given) | 30.3% (inactive) |
| CCOC(=O)c1[nH]nc(C(=O)c2ccc(Br)cc2)c1O | -10.7% (inactive) |
| COCCCNC(=O)c1ccc(N2CCCC2)c(NS(=O)(=O)c2ccc(C)cc2)c1 | -13.4% (inactive) |
| COC(=O)c1c(C)n(-c2ccccc2)c2ccc(O)cc12 | 11.1% (inactive) |
